From PubChem
Lamin A splicing – changes lamin A minigene splicing in HeLa cells; 0.01% of 200,000 active; HeLa LMNA splicing GFP/RFP minigene ratio, 48 h; AID 1487; Potency, µM (titrated, usually from 46.1 µM), hits mostly inhibitors; active means well fitted inhibition curve with a large enough effect in the signal ratio, with a control signal flat, not every such curve was filed as active; inconclusive means small, poorly fitted or top-dose-only effect, or effect the other way, or a change in a side signal; the % refers to the signal ratio
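S3 HeLa cells stably expressing lamin A-EGFP splicing minigene plus DsRed2, 600 cells/well, 48 h compound exposure at 37C. Laser-scanning cytometry; analysed as GFP (500-530 nm)/RFP (575-640 nm) total intensity ratio; 0.5% DMSO vehicle.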
HPGD block – inhibitors of human 15-hydroxyprostaglandin dehydrogenase (HPGD) | 4.3% of 150,000 active | P15428 | AID 894 | purified HPGD, NADH fluorescence kinetic, PGE2 substrate | Potency, µM, usual class: inhibitors
Target sequence (P15428 whole entry, looked up): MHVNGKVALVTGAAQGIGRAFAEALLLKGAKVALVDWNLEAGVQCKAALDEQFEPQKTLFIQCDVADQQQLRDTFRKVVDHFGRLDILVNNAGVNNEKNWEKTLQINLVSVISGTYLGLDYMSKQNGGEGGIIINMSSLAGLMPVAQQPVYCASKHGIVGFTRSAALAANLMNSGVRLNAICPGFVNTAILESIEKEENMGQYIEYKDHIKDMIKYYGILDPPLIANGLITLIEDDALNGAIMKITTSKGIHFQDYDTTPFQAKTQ
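NADH formation kinetics: reaction with 30 uM PGE2 and 1 mM NAD+ (final), 20 nM enzyme, Tris-HCl pH 8 with Tween 20, after 15 min compound preincubation at room temperature. Fluorescence change, last versus first of five reads.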
ALDH1A1 inh – blocks purified human ALDH1A1 activity; P00352; AID 1030; 7.3% of 220,000 active; Potency, µM (top dose mostly 75.3 µM), most hits filed as inhibitors; Purified ALDH1A1, NADH fluorescence, propionaldehyde substrate
Target sequence (P00352 whole entry, looked up): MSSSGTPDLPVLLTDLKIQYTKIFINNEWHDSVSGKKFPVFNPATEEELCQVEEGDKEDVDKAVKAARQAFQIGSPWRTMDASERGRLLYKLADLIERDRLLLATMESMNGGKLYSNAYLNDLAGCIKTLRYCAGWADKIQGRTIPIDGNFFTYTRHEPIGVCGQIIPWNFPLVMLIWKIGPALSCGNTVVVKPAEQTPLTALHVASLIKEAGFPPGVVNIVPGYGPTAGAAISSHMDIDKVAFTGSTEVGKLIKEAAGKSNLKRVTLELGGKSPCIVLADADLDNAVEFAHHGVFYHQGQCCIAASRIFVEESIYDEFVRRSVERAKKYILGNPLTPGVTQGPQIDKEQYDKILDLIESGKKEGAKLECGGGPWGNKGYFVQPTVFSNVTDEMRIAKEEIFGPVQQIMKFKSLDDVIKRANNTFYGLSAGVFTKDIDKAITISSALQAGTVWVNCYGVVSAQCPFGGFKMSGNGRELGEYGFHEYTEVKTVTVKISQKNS
IMPase cell inh – cell-permeable inhibitors of inositol monophosphatase (IMPase); P97697; CHO-M1 cells, IP1 accumulation, HTRF TR-FRET ratio; inhibition (IP1 accumulation), % at 46.1 µM; 120,000 tested, under 10 active; active means well fitted curve in the direction sought with a large enough effect in the signal ratio, not every such curve was filed as active; inconclusive means small, poorly fitted or top-dose-only effect, or a change in a side signal; inactive means no such curve, though single readings can be large or run the other way; the % refers to the signal ratio;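 further: cells stimulated with carbachol in lithium chloride buffer; higher means more IMPase inhibition seen as more IP1 and lower FRET ratio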
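Cellular IMPase inhibition is scored as a rise in cytosolic IP1, detected by competitive TR-FRET between d2-labelled IP1 and a europium anti-IP1 antibody. M1-expressing CHO cells were stimulated with carbachol for 30 min at 37C, with lithium (50 mM LiCl) present in the buffer.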
PNC assembly inh – perinucleolar compartment assembly inhibition; PC3M PTB-GFP, PNC prevalence imaging, 16 h; stronger effect = lower value; activity change (PNC), negative = inhibition, % at 10 µM; 3.1% of 140,000 active;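 active means readout at or below -70, meaning at least 70% loss of cells showing the perinucleolar compartment, a nuclear body marking cancer cells; inconclusive means readout between -30 and a set limit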
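PC3M cells stably expressing PTB-GFP, 750–1000 cells/well, treated 16 h at 37 °C with compound (23 nl of library stock), in duplicate. After paraformaldehyde fixation and Hoechst stain, imaged at 20x; PNC prevalence scored by image analysis.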
KinaseGlo FLuc – counter-screen: inhibitors of Kinase-Glo firefly luciferase; 0.28% of 200,000 active; AID 1379; Potency, µM (titrated, usually from 38.3 µM), hits mostly inhibitors; Kinase-Glo luciferase, ATP luminescence, 8 min; Q27757; active means well fitted inhibition curve with a large enough effect; inconclusive means small, poorly fitted or top-dose-only effect; further: nearly all actives have a fitted effect of over 60% in size
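Recombinant Kinase-Glo luciferase, 10 uM ATP (linear range), luciferin; imidazole pH 7.2 / KCl / MgCl2 / Tween / BSA buffer; 8 min RT; luminescence.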
A number is an active result; 0 = inactive; ? = inconclusive; - = not tested or not shown; [ ] = another dose, or the depositor's remark. Compounds with a hit are over-represented: about 10% of the library has one in this group of screens. Unless noted, the call rests on the fitted dose curve; in most records, active means well fitted inhibition curve with a large enough effect (not every such curve was filed as active); inconclusive means small, poorly fitted or top-dose-only effect, or another doubt; inactive means no such curve, though single readings can be large or run the other way.

SMILES | Lamin A splicing | HPGD block | ALDH1A1 inh | IMPase cell inh | PNC assembly inh | KinaseGlo FLuc
CCCCOC(=O)c1ccc(NC(=O)c2csnn2)cc1 | 0 | - | - | - | - | -
O=c1c(Cl)c(N2CCN(c3ccccc3)CC2)cnn1C12CC3CC(CC(C3)C1)C2 | 0 | 0 | 10µM | - | ? | 0
O=C(c1ccc2snnc2c1)N1CCOCC1 | 0 | 0 | 0 | 0 | 0 | 0
CC(=O)[C@@H]1[C@H]2[C@H](C(=O)[C@H]3OC[C@@H]2O3)[C@H]2C=Cc3ccccc3N21 | - | 0 | 25µM | ? | - | ?
CC(=O)Nc1cccc(NC(=O)c2ccc(Br)cc2)c1 | - | - | 0 | - | - | 0
Cc1ccc(-n2c(=O)c3c(C)c(C(=O)N(C)C)sc3n(CC(=O)C(C)(C)C)c2=O)cc1C | 0 | - | - | - | - | -
COc1ccccc1/C=C/C=N/n1c(-c2cc(C)[nH]n2)n[nH]c1=S | 0 | 14.1µM | ? | - | 0 | 0
CCOc1cccc(-c2nnc3n2N=C(c2cc(OC)ccc2OC)CS3)c1 | ? | 25.1µM | 28.2µM | 0 | -98.6 | 0
Clc1ccccc1Cn1nnc2c(NCC3CC3)ncnc21 | ? | 0 | ? | 0 | 0 | 0
COc1ccc2c(c1)O[C@H](c1ccc3c(c1)OCO3)[C@@H](OC(=O)NS(=O)(=O)c1ccc(C)cc1)C2=O | - | 0 | ? | - | - | 0
Cc1cc(-c2n[nH]c(=S)n2/N=C/C=C/c2ccccc2)n[nH]1 | 0 | 15.8µM | 0 | - | 0 | 0
O=C(COc1ccc(F)cc1)Nc1ccccc1OCc1cc(=O)n2ccccc2n1 | 0 | - | - | - | - | -
Nc1scc2c(C(=O)N/N=C/c3ccc(Cl)cc3)nn(-c3ccccc3)c(=O)c12 | 0 | 14µM | 10µM | ? | ? | 0
CN1CCN(c2ncc3nc(-c4cccc(C#N)c4)c(=O)n(C)c3n2)CC1 | 0 | - | ? | - | - | -
Cn1c(=O)n(C)c2cc(N3CCOCC3)c(NS(=O)(=O)c3cccc(C#N)c3)cc21 | 0 | - | - | - | - | -
CCCn1c(C)nc2c(Nc3ccccc3)nc(C)nc21 | - | 0 | 0 | - | - | 0
Cc1cc(C)c(NC(=O)c2sc3nc4c(cc3c2N)C(=O)CC(C)(C)C4)c(C)c1 | 0 | 0 | 0.25µM | - | 0 | 0
CC(C)CN(CC(C)C)c1ccc(/C=N/n2cnnc2)cc1[N+](=O)[O-] | 0 | - | ? | - | - | 0
Cc1cccc(NCCC#N)c1 | 0 | 0 | 0 | - | -134.0 | 0
CCCOC(=O)c1ccc(NS(=O)(=O)c2cccs2)cc1 | ? | 18µM | ? | 0 | ? | 0
O=C(CCl)NCc1c(Cl)cccc1-n1cccc1 | ? | 0 | 28.2µM | 0 | ? | 0
Cc1cccc(/C=C(\C(=O)C(=O)O)c2ccc3ccccc3n2)c1 | ? | - | 7.9µM | - | - | 0
COC(=O)c1cc2c(-c3ccccc3)c(C)c3ccccn3c-2c1C(=O)OC | ? | 0 | 20µM | ? | 0 | 0
C=C(C(C)=O)C(O)c1cccc(Br)c1 (stereo not given) | - | 0 | 0 | - | - | 0
C/C(=N\NC(=O)c1cccnc1)c1c(O)cc(C)oc1=O | 0 | 0 | 25µM | - | 0 | 0
SMILES | Lamin A splicing | HPGD block | ALDH1A1 inh | IMPase cell inh | PNC assembly inh | KinaseGlo FLuc
CCOc1ccccc1NC(=O)Cn1c(=O)n(-c2ccc(C)c(C)c2)c(=O)c2c(C)c(C(=O)N(C)C)sc21 | 0 | - | - | - | - | -
CNC(=O)[C@H]1O[C@@H](n2cnc3c(N)ncnc32)[C@H](O)[C@H]1O | 0 | 0 | 0 | - | - | 0
COc1c(CO)cc(CO)cc(CO)c1=O | - | 0 | 0 | - | - | 0
Cc1ccc(-n2nnnc2SCC(=O)c2ccc3c(c2)NC(=O)CO3)c(C)c1 | 0 | 0 | ? | 0 | 0 | 0
COc1cccc(OCCCCCCN2CCOCC2)c1 | 0 | 0 | 4µM | 0 | 0 | 0
Cc1csc(NC(=O)c2cc3c(s2)CCCC3)n1 | ? | - | ? | 0 | 0 | -
Cc1nn(Cc2ccc(Cl)cc2Cl)c(C)c1NC(=O)c1nn(C)cc1Cl | 0 | 0 | 0 | 0 | 0 | 0
CCC(=O)Nc1ccc(Nc2ccccc2)cc1 | 0 | 0 | 0 | 0 | ? | 0
COc1ccc(CC(=O)OCC(=O)Nc2ncc(Cl)cc2Cl)cc1 | 0 | 0 | 0 | 0 | 0 | 0
COc1ccc(-c2cn3nc(N4CCCC(C(=O)Nc5cc(C)ccc5C)C4)sc3n2)cc1 (stereo not given) | 0 | - | - | - | - | -
CCN(CC)C(=O)CSc1nc2ccc(NC(=O)CSc3nnc(N)s3)cc2s1 | 0 | 14µM | ? | 0 | -100 | 0
CCOC(=O)c1c(N)sc2c1CCC(C)C2 (stereo not given) | ? | ? | 13µM | 0 | ? | 0
Cc1ccc2[nH]c(-c3ccc(F)cc3F)cc(=O)c2c1 | - | ? | ? | - | - | 0
COc1ccc(S(=O)(=O)Nc2ccccc2C(=O)NC(C)C)cc1OC | 0 | 0 | 0 | 0 | -124 | 0
CCOC(=O)c1cnc(-n2nc(C)cc2C)nc1NC1CCCCC1 | ? | - | 25µM | 0 | ? | -
Nc1c(C(=O)NC2CC2)sc2nc3c(c(-c4ccco4)c12)CC/C3=C/c1ccco1 | 0 | 15.8µM | 15.8µM | - | 0 | 0
Cc1ccc(C)c(C(=O)CSc2nnnn2C(C)C)c1 | 0 | 0 | ? | 0 | ? | 0
CCOC(=O)c1c(NC(=S)Nc2ccccc2)sc2c1CCN(CCc1ccccc1)C2 | 0 | 0 | ? | 0 | 0 | 0
CCC1=C2CC[C@H]3C(=O)N(CC(=O)OC)C(=O)[C@H]3[C@H]2[C@@]2(C)C(=O)N(CC3CC3)C(=O)N2C1=O | - | 0 | 0 | - | - | 0
CCC(CC)NCc1ccc2c(c1)c1ccccc1n2CC | - | - | 20µM | - | - | 0
CCOC(=O)CSc1cn2c(n1)CCC2 | 0 | ? | 0 | 0 | -100 | 0
COc1ccc(NC(=O)CSc2c(C)n[nH]c2C)cc1 | 0 | 0 | 16µM | 0 | 0 | 0
COc1cc(NS(=O)(=O)c2ccc(NC(=O)c3cccc(F)c3)cc2)nc(OC)n1 | - | - | - | 0 | - | -
CN(C)CCN1C(=O)C(O)=C(C(=O)c2cc3ccccc3o2)C1c1ccccn1 (stereo not given) | 0 | 0 | 0 | 0 | ? | 0
Cc1cc(C(=O)COC(=O)CC2Sc3ccccc3NC2=O)c(C)n1-c1ccccc1 (stereo not given) | 0 | 0 | ? | - | 0 | 0
COc1ccc(S(=O)(=O)Nc2ccc(N3CCOCC3)cc2)cc1Br | 0 | 0 | ? | 0 | 0 | 0
